Assay results reported in PubChem BioAssay (Tox21).
Results filed as inconclusive are left out. The source made the active and inactive calls. Unless noted, calls follow the shape of the dose curve; as a rule, active = well fitted curve in the direction sought with a large enough effect in the repeat runs; inconclusive = weak or mixed curves; inactive = no such curve, though single readings can be large; an effect the other way counts as inactive or inconclusive.

Key:
[1] = qHTS assay for small molecules that induce genotoxicity in human embryonic kidney cells expressing luciferase-tagged ATAD5 (AID 651632); also: nearly all actives have a fitted effect of over 15% in size
Method in brief: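 HEK293T cells carrying luciferase-tagged ATAD5 were given compound or DMSO vehicle and incubated 16 hr at 37C, 5% CO2. Luciferase activity was read after 30 min at room temperature with Amplite; a rise signals genotoxic stress.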

[2] = qHTS assay for small molecule agonists of the p53 signaling pathway - cell viability (AID 651633; calls by dose curve;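 also: p53RE-bla HCT reporter cells with a stable beta-lactamase p53 reporter; series mostly up to about 83 µM; nearly all actives have a fitted effect of over 30% in size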)
Method in brief: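 p53RE-bla cells were treated with compound for 16 hours at 37 C. Cytotoxicity was then measured as CellTiter-Glo luminescence after 30 min at room temperature.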

[3] = qHTS assay for small molecules that induce genotoxicity in human embryonic kidney cells expressing luciferase-tagged ATAD5 - cell viability (AID 651634; calls by dose curve; also: nearly all actives have a fitted effect of over 25% in size)
Method in brief: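 HEK293T cells carrying luciferase-tagged ATAD5, 2,000 cells/well, exposed to compound for 15.5 hr at 37C. Viability read as live-cell protease activity by CellTiter-Fluor fluorescence after 30 min at 37C.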

[4] = qHTS assay for small molecule disruptors of the mitochondrial membrane potential - cell viability (AID 720634; calls by dose curve;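 also: human HepG2 liver cancer cells; series mostly up to about 83 µM; nearly all actives have a fitted effect of over 20% in size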)
Method in brief: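 HepG2 cells, 2,000 per well, attached overnight, then treated 1 hr at 37 C, 5% CO2. Viability read as ATP by CellTiter-Glo luminescence after 30 min at room temperature. Read in the same wells as the m-MPI membrane-potential dye assay.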

[5] = qHTS assay to test for compound auto fluorescence at 590 nm (red) in HepG2 cells (AID 720674)
Method in brief: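 Seeding: 2,000 HepG2 cells/well, MEM/10% FBS, overnight 37 C. Dosing: compound vs DMSO. Incubation: 1 hr, 37 C, 5% CO2. Read: fluorescence 540 ex/590 em, Rose Bengal sodium as red reference.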

[6] = qHTS assay to test for compound auto fluorescence at 535 nm (green) in HepG2 cells (AID 720675)
[7] = qHTS assay to test for compound auto fluorescence at 460 nm (blue) in HEK293 cells (AID 720678)
Method in brief: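 Blue read-out at excitation 405 nm and emission 460 nm follows overnight compound exposure of HEK293 cells at 37C in 5% CO2. Activity is given as auto fluorescence equivalency to triamterene.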

[8] = qHTS assay to test for compound auto fluorescence at 590 nm (red) in HEK293 cells (AID 720679)
Method in brief: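 Red channel, Ex/Em 540/590nm; signal expressed as equivalency to Rose Bengal sodium. HEK293, 2,000 cells/well, 10% dialyzed FBS; 23 nL compound pinned after 4-5 hr attachment; overnight 37C/5% CO2 before reading.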

[9] = qHTS assay for small molecule disruptors of the mitochondrial membrane potential (AID 720635)
Method in brief: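 HepG2 cells exposed to compound 1 hr at 37C, then Mito-MPS dye 30 min. Ratio read of aggregate (540/590 nm) versus monomer (490/535 nm) fluorescence.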
% is scaled to controls: 0 for no effect and ±100 for the full control effect.

CC(C)COC(=O)CCCCC(=O)OCC(C)C
inactive: outcome [1] | outcome [2] | Potency [3] | outcome [4] | outcome [5] | outcome [6] | outcome [7] | outcome [8]

CC(C)(C)NCCO
inactive: outcome [1] | outcome [2] | Potency [3] | outcome [4] | outcome [5] | outcome [6] | outcome [7] | outcome [8]

C1=CCC(c2ccccc2)CC1 (stereo not drawn)
inactive: outcome [1] | outcome [2] | Potency [3] | outcome [4] | Potency [9] | outcome [6] | outcome [7] | outcome [8]

CCCOCCOCCOCCO
inactive: outcome [1] | outcome [2] | Potency [3] | outcome [4] | outcome [5] | outcome [6] | outcome [7] | outcome [8]

O=c1[nH]c(=O)c2[nH]c(=O)[nH]c2[nH]1
inactive: outcome [1] | outcome [2] | Potency [3] | outcome [4] | Potency [9] | outcome [5] | outcome [6] | outcome [7] | outcome [8]

CCOC(=O)C(C)(C)C
inactive: outcome [1] | outcome [2] | Potency [3] | outcome [4] | Potency [9] | outcome [5] | outcome [6] | outcome [7] | outcome [8]

CC(Cl)COP(=O)(OCC(C)Cl)OCC(C)Cl (stereo not drawn)
inactive: outcome [1] | outcome [2] | Potency [3] | outcome [4] | outcome [5] | outcome [6] | outcome [7] | outcome [8]

Nc1cc(S(=O)(=O)O)ccc1S(=O)(=O)O
inactive: outcome [1] | outcome [2] | Potency [3] | outcome [4] | outcome [5] | outcome [6] | outcome [7] | outcome [8]

CCCO
inactive: outcome [1] | outcome [2] | Potency [3] | outcome [4] | Potency [9] | outcome [6] | outcome [7] | outcome [8]

Cc1nc(C)nc(N2C[C@@H](C)N(c3ccnc([C@@H](C)O)n3)[C@@H](C)C2)n1
inactive: outcome [1] | outcome [2] | Potency [3] | outcome [4] | Potency [9] | outcome [5] | outcome [6] | outcome [7] | outcome [8]

CCC1Nc2cc(Cl)c(S(N)(=O)=O)cc2S(=O)(=O)N1 (stereo not drawn)
inactive: outcome [1] | outcome [2] | Potency [3] | outcome [4] | outcome [5] | outcome [6] | outcome [7] | outcome [8]

CCCCC(CC)C(=O)OC(C)C (stereo not drawn)
inactive: outcome [1] | outcome [2] | Potency [3] | outcome [4] | outcome [5] | outcome [6] | outcome [7] | outcome [8]

Nc1ccc(S(=O)(=O)Nc2ccccn2)cc1
inactive: outcome [1] | outcome [2] | Potency [3] | outcome [4] | Potency [9] | fluorescence, relative to Rose Bengal [5] 0.667% [at 18.6 µM] | fluorescence, % of fluorescein control [6] -0.201% [at 18.6 µM] | fluorescence, % of triamterene [7] -0.296% [at 18.6 µM] | fluorescence, % of fluorescent control [8] 0.278% [at 18.6 µM]

CCOC(=O)CCc1ccccc1
inactive: outcome [1] | outcome [2] | Potency [3] | outcome [4] | Potency [9] | outcome [5] | outcome [6] | outcome [7] | outcome [8]

FC(F)(F)c1ccc(Cl)cc1Cl
inactive: outcome [1] | outcome [2] | Potency [3] | outcome [4] | outcome [5] | outcome [6] | outcome [7] | outcome [8]

CN(C1CCCCC1)S(=O)(=O)c1ccccc1N
inactive: outcome [1] | outcome [2] | Potency [3] | outcome [4] | outcome [5] | outcome [6] | outcome [7] | outcome [8]

Cc1ncc([N+](=O)[O-])n1CC(O)CCl (stereo not drawn)
inactive: outcome [1] | outcome [2] | Potency [3] | outcome [4] | fluorescence, relative to Rose Bengal [5] -0.0192% [at 18.6 µM] | fluorescence, % of fluorescein control [6] -0.155% [at 18.6 µM] | fluorescence, % of triamterene [7] -0.195% [at 18.6 µM] | fluorescence, % of fluorescent control [8] -0.364% [at 18.6 µM]

NCCc1ccn[nH]1
inactive: outcome [1] | outcome [2] | Potency [3] | outcome [4] | Potency [9] | fluorescence, relative to Rose Bengal [5] 0.0089% [at 18.6 µM] | fluorescence, % of fluorescein control [6] 0.0074% [at 18.6 µM] | fluorescence, % of triamterene [7] -0.006% [at 18.6 µM] | fluorescence, % of fluorescent control [8] 0.131% [at 18.6 µM]

CC(=O)/C=C/c1ccco1
inactive: outcome [1] | outcome [2] | Potency [3] | outcome [4] | Potency [9] | outcome [5] | outcome [6] | outcome [7] | outcome [8]

OC[C@@H](O)[C@H](O)[C@@H](O)[C@@H](O)CO
inactive: outcome [1] | outcome [2] | Potency [3] | outcome [4] | outcome [5] | outcome [6] | outcome [7] | outcome [8]

CNC(=O)C(c1ccccc1)c1ccccc1
inactive: outcome [1] | outcome [2] | Potency [3] | outcome [4] | outcome [6] | outcome [7] | outcome [8]

COC(/C=C(\C)CCC=C(C)C)OC
inactive: outcome [1] | outcome [2] | Potency [3] | Potency [9] | outcome [6] | outcome [7] | outcome [8]

C=CC(C)(O)CC/C=C(\C)CC (stereo not drawn)
inactive: outcome [1] | outcome [2] | Potency [3] | outcome [4] | outcome [6] | outcome [7] | outcome [8]

CN(C)CCOCCN(C)CCO
inactive: outcome [1] | outcome [2] | Potency [3] | outcome [5] | outcome [6] | outcome [7] | outcome [8]

CCC(C)(CCC(C)C)C(=O)[O-].CCC(C)(CCC(C)C)C(=O)[O-].[Zn+2] (stereo not drawn)
inactive: outcome [1] | outcome [2] | Potency [3] | outcome [4] | outcome [5] | outcome [6] | outcome [7] | outcome [8]

CCCCCCCCCCCCOC(C)=O
inactive: outcome [1] | outcome [2] | Potency [3] | Potency [9] | outcome [6] | outcome [7] | outcome [8]

CCN(CCC#N)c1ccccc1
inactive: outcome [1] | outcome [2] | Potency [3] | outcome [4] | outcome [5] | outcome [6] | outcome [7] | outcome [8]

CC1=CC[C@H](CC=O)C1(C)C
inactive: outcome [1] | outcome [2] | Potency [3] | outcome [4] | outcome [5] | outcome [6] | outcome [7] | outcome [8]

Cc1c(C(C)C)c(=O)n(-c2ccccc2)n1C
inactive: outcome [1] | outcome [2] | Potency [3] | outcome [4] | outcome [6] | outcome [7] | outcome [8]

CCCCC(CC)COC(=O)c1ccccc1 (stereo not drawn)
inactive: outcome [1] | outcome [2] | Potency [3] | outcome [5] | outcome [6] | outcome [7] | outcome [8]

CCC(CO)CO
inactive: outcome [1] | outcome [2] | Potency [3] | outcome [4] | outcome [5] | outcome [6] | outcome [7] | outcome [8]

CC(=O)OCC(=O)[C@@]1(O)[C@H](OC(C)=O)C[C@H]2[C@@H]3CCC4=CC(=O)C=C[C@]4(C)[C@@]3(F)[C@@H](O)C[C@@]21C
inactive: outcome [1] | outcome [2] | Potency [3] | outcome [5] | outcome [6] | outcome [7] | outcome [8]

COc1cc2c3cc1Oc1cc(ccc1O)C[C@@H]1c4c(cc(OC)c(O)c4Oc4ccc(cc4)C[C@@H]3N(C)CC2)CC[N+]1(C)C
inactive: outcome [1] | outcome [2] | Potency [3] | Potency [9] | outcome [5] | outcome [6] | outcome [7] | outcome [8]

O=C(COCCOCCOCC(=O)Nc1c(I)cc(I)c(C(=O)O)c1I)Nc1c(I)cc(I)c(C(=O)O)c1I
inactive: outcome [1] | outcome [2] | Potency [3] | Potency [9] | outcome [6] | outcome [7] | outcome [8]

C[N+](C)(C)CC(O)CCl (stereo not drawn)
inactive: outcome [1] | outcome [2] | Potency [3] | outcome [5] | outcome [6] | outcome [7] | outcome [8]

C=CCOc1c(Br)cc(Br)cc1Br
inactive: outcome [1] | outcome [2] | Potency [3] | outcome [5] | outcome [6] | outcome [7] | outcome [8]

CC1(N)CCC(C(C)(C)N)CC1 (stereo not drawn)
inactive: outcome [1] | outcome [2] | Potency [3] | outcome [4] | outcome [6] | outcome [7] | outcome [8]

Nc1cc(C(=O)O)ccc1Cl
inactive: outcome [1] | outcome [2] | Potency [3] | outcome [4] | outcome [5] | outcome [6] | outcome [7] | outcome [8]

O=[Si]=O
inactive: outcome [1] | outcome [2] | Potency [3] | Potency [9] | outcome [5] | outcome [6] | outcome [7] | outcome [8]

N#CCCOCCOCCC#N
inactive: outcome [1] | outcome [2] | Potency [3] | outcome [5] | outcome [6] | outcome [7] | outcome [8]

CCC(C)N (stereo not drawn)
inactive: outcome [1] | outcome [2] | Potency [3] | outcome [4] | outcome [6] | outcome [7] | outcome [8]

C=CCOC(=O)c1ccc(C(=O)OCC=C)c(C(=O)OCC=C)c1
inactive: outcome [1] | outcome [2] | Potency [3] | outcome [5] | outcome [6] | outcome [7] | outcome [8]
